Measurements from PubChem BioAssay AID1917 (Vanderbilt High Throughput Screening Facility, 2009).
Hit rate of the full screen: of about 3,000 compounds, about 1,600 (53%) were called active. About 10% were inconclusive and are not listed.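 How the source made its calls: active means Flux at 10 µM at least 3 SD below or above vehicle control mean in one or both replicates; inconclusive means no clear call, values can overlap the other calls; inactive means the rest.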 The set was probably picked from earlier hits. Only a sample is shown.

Target: ATP-sensitive inward rectifier potassium channel 1 (Homo sapiens) (UniProt P48048)
Sequence (P48048 whole entry, looked up): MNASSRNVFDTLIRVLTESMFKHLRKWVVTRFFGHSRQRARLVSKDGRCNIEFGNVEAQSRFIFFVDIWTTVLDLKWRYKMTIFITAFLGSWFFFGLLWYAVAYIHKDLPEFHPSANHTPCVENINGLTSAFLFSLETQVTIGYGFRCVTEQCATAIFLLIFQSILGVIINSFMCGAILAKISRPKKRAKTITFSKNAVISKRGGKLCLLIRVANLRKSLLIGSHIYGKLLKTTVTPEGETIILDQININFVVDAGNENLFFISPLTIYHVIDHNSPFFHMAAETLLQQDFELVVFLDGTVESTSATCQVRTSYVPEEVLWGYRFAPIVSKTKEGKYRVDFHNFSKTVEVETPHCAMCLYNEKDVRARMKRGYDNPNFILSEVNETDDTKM
Test: retested modulators of human Kir1.1 channel – cell-based, thallium flux, duplicate, resupplied hits, confirmation (AID 1917)
Settings: ROMK thallium flux, fluorescence ratio; at 10 µM; active compounds read low

Compound | normalized thallium flux (F/F0 slope)
N#Cc1ccc(Cn2cc(C(=O)c3ccco3)c3ccccc32)cc1 | 0.0753 (inactive)
NC(=O)Nc1cccc(C(F)(F)F)c1 | 0.0825 (inactive)
CCCCCCCCCCCCn1ccc(=N)cc1 | 0.0386 (active)
Clc1ccc2nc3c(c(-c4ccccc4)c2c1)CNCC3 | 0.0588 (active)
COc1ccccc1N=Nc1c(O)[nH]c(=S)[nH]c1=O | 0.0657 (active)
CC1(C)Cc2c(C#N)c(N3CCNCC3)nc(-c3ccco3)c2CS1 | 0.0568 (active)
Cc1cc(C=C2C(=O)NC(=O)NC2=O)c(C)n1-c1ccncc1 | 0.0636 (active)
Cc1nc2ccccn2c1P(=S)(N1CCCCC1)N1CCCCC1 | 0.0668 (active)
